Most compounds without a hit are left out; they make up all but 19% or so of the library.
IL-1B inflam inh = inflammasome signaling inhibition, IL-1 beta readout. THP-1 LPS/ATP IL-1B secretion, AlphaLISA, 16 h; stronger effect = lower value. activity change, % at 57.5 µM. actives 4.7% (n = 360,000); in the data active = activity change below about -50%; inconclusive = mostly about -30% to -49%
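THP-1 cells pretreated 1 hr with compounds (up to 57.5 uM final), then stimulated with LPS (250 ng/mL final) plus ATP (1.25 mM final); secreted IL-1B measured by AlphaLISA after 16 hr, decreased signal indicating inhibition.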
uPA surface inh = inhibitors of cell surface uPA generation | Potency, µM (top dose mostly 38.3 µM), for the others: top-dose activity change, negative = inhibition, most hits filed as inhibitors | actives 0.31% (n = 330,000) | AID 540303 | cell surface uPA generation assay, qHTS; active = well fitted inhibition curve with a large enough effect; inconclusive = small, poorly fitted or top-dose-only effect; inactive = no such curve, though single readings can be large or run the other way; tested in mouse RAW 264.7 cells; note: potency is the fitted concentration of half-maximal effect; nearly all actives have a fitted effect of over 55% in size
DT40 TDP1 no CPT = qHTS for Inhibitors of human tyrosyl-DNA phosphodiesterase 1 (TDP1): qHTS in cells in absence of CPT; DT40 Tdp1-/- hTDP1 cells, no CPT, ATP luminescence, 48 h; Potency, µM (top dose mostly 46.2 µM), inactives show at the top dose activity change, negative = growth inhibition, most hits filed as inhibitors; actives 15% (n = 420,000); AID 686978, 2013; note: potency is the fitted concentration of half-maximal effect; nearly all actives have a fitted effect of over 55% in size
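Chicken DT40 Tdp1-/- cells complemented with human TDP1, screened without camptothecin (DMSO vehicle only), 400 cells/well. Compounds pin-transferred, cells incubated at 37 °C for at least 48 hr. Growth read as ATP-dependent luminescence (CellTiter-Glo, 30 min at RT).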
HT1080 IDH1KD tx = HT-1080 IDH1 knockdown cell toxicity (counter line). actives 2% (n = 360,000). HT-1080 IDH1 knockdown viability, ATP luminescence, 48 h. Potency, µM (doses to about 46.1 µM), without a hit: top-dose activity, negative = toxicity, actives largely listed as cytotoxic;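 note: potency is the fitted concentration of half-maximal effect; 0% = DMSO wells and -100% = cell-free medium wells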
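IDH1KD HT-1080 cells, 750/well, RPMI + 5% FBS; compound pinned after 2 h settling; 48 h, 37 °C; CellTiter-Glo luminescence; % activity normalised to DMSO and no-cell wells; curves fitted, classed by r2 and efficacy.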
HT1080NT lethal = kills 2HG-producing HT-1080-NT fibrosarcoma cells. HT-1080-NT fibrosarcoma viability, CellTiter-Glo ATP luminescence, 48 h. Potency, µM (doses to about 46.1 µM), without a hit: at the top dose activity, negative = less viability, actives largely listed as cytotoxic. actives 1.6% (n = 360,000). AID 686970;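 note: NT is the 2HG producing partner of a matched IDH1 knockdown line; potency is the fitted concentration of half-maximal effect; 0% = DMSO-treated cells and -100% = media-only wells without cells; nearly all actives have a fitted effect of over 55% in size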
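A 48-hour cytotoxicity screen used HT-1080-NT cells plated 2 hours before compound delivery. ATP-based CellTiter-Glo luminescence measured viability, normalized to DMSO and no-cell controls.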
DT40 TDP1 CPT = growth inhibition of DT40 Tdp1-/-;hTDP1 cells with camptothecin (screen for TDP1 inhibitors). chicken DT40 Tdp1-/-;hTDP1 cells + 20 nM CPT, ATP luminescence, 48 h. Potency, µM (highest dose often 46.2 µM), inactives show top-dose activity change, negative = growth inhibition, usual class: inhibitors. actives 12% (n = 420,000); note: potency is the fitted concentration of half-maximal effect; nearly all actives have a fitted effect of over 55% in size
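Chicken DT40 Tdp1-/- cells stably complemented with human TDP1 were seeded at 400 cells/well in medium containing 20 nM camptothecin, exposed to pin-transferred compounds, and grown at 37 °C for at least 48 hr. Viability was read as ATP luminescence.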
Numbers without * were called inactive; ? = inconclusive; . = no result shown; [ ] = remark or other dose. Unless noted, calls come from the whole dose curve; as a rule, active = well fitted curve in the direction sought with a large enough effect; inconclusive = small, poorly fitted or top-dose-only effect, or another doubt; inactive = no such curve, though single readings can be large; an effect the other way counts as inactive or inconclusive. Unless noted, % is set by controls: 0 for no effect and ±100 for the full control effect.

SMILES	IL-1B inflam inh	uPA surface inh	DT40 TDP1 no CPT	HT1080 IDH1KD tx	HT1080NT lethal	DT40 TDP1 CPT
CCOC(=O)c1ccc(-c2ccc(/C=C(\C#N)C(=O)Nc3ccc(C)cc3OC)o2)cc1	.	.	-3.0%	.	.	0.6%
O=c1c2ccccc2ncn1Cc1ccco1	8.1	3.3%	-7.1%	-23.9%	-3.7%	-25.0%
C#CCOCCOCCOCCNc1nc(N2CCOCC2)nc(N2CCN(C(=O)CCCCCCCCCCNC(=O)[C@@H]([C@H](C)O)n3cc(C)nn3)CC2)n1	0.0	2.2%	16.4µM*	0.5%	-7.7%	?
O=c1[nH][nH]cc1C=NCc1cccc(C(F)(F)F)c1	9.0	0.6%	-10.3%	-5.8%	-1.6%	0.6%
COCC(=O)Nc1cc(C(=O)N2CC3CCC2C3)c2c(c1)nc(-c1ccncc1)n2C (configuration not stated)	.	.	-4.4%	.	.	9.3%[9.04 µM]
COc1cc(C(=O)Oc2cccc(/C=N/NC(=O)c3cc(C)[nH]n3)c2)cc(OC)c1OC	-20.5	-2.2%	20.6µM*	-27.6%	-14.1%	?
Cc1cccc(C(=O)OCC(=O)NC23CC4CC(CC(C4)C2)C3)c1O	-9.4	1.3%	18.4µM*	-17.0%	-2.5%	9.2µM*
COc1cc2[nH]c(=O)n(CCC(=O)N3CC=C(c4ccccc4)CC3)c(=O)c2cc1OC	13.4	2.5%	-3.1%	17.6%	2.0%	1.7%
COc1cc2c(cc1NC(=O)c1cc(-c3ccncc3)nc3ccccc13)oc1ccccc12	3.3	1.0%	?	-6.7%	-7.9%	20.6µM*
OC[C@@H]1CN(Cc2ccc3c(c2)OCO3)C[C@H](n2cnc3c(NCc4ccncc4)ncnc32)O1	-1.4	.	-11.6%	7.0%	7.9%	-17.8%
Cn1cc(-c2ccccc2C(=O)O)c(=O)c2cc(Cl)ccc21	-15.3	-0.6%	-16.0%	-2.5%	-13.8%	-6.3%
CN(C)c1cc[n+](CC(=O)Nc2ccc(Cl)cc2)cc1	-51.1*	-2.8%	3.26µM*	?	6.51µM*	6.51µM*
Cn1c(CNC(=O)c2ccco2)nnc1SCC(=O)Nc1ccccc1Cl	-4.8	0.0%	2.5%	15.6%	-2.8%	-11.4%
CC(=O)Oc1cc(C(=O)OCC(=O)NC23CC4CC(CC(C4)C2)C3)cc(OC(C)=O)c1OC(C)=O	123.8	10µM*	?	?	-27.4%	5.8µM*
COC1(OC)C(/C=C/c2ccc(C)cc2)C(C#N)(C#N)C1(OC)OC (configuration not stated)	-120.0*	-13.1%	?	?	?	?
O=C(Nc1ccc(F)c(F)c1)c1cnn2c1NC(=C1CC1)C=C2C(F)F	.	.	-17.9%	23.4%	28.3%	16.1%
OC[C@]1(O)OC[C@@H](O)[C@H](O)[C@@H]1O	.	.	0.4%	.	.	-27.4%
O=C(NCCN1CCCCC1)c1ccc(Oc2cc(Cl)cc(Cl)c2)o1	.	-2.6%	?	25.9µM*	?	?
COc1ccccc1C(=O)OCCNC(=O)Cn1cnc2c1c(=O)n(C)c(=O)n2C	23.3	0.3%	-9.7%	12.3%	25.1%	0.3%
O=C(NC1CCCCC1)C(c1ccc(C(F)(F)F)cc1)n1c(=O)c(-c2ccccc2)nc2ccccc21 (configuration not stated)	27.2	.	13µM*	0.0%	-19.9%	?
Cc1cccc(Nc2nnc(SCC(=O)NC(=O)Nc3ccc4c(c3)OCCO4)s2)c1	28.4	1.2%	?	?	23.1µM*	?
COCCNC(=O)C1CCC(CNS(=O)(=O)c2ccc3c(c2)CC(C)N3C(=O)C2CC2)CC1 (configuration not stated)	-18.3	4.1%	-0.8%	3.1%	6.9%	-6.3%
Cc1ccc2c(c1)COc1c3ccc(C(=O)N[C@@H](CO)C(C)C)cc3nn1-2	-19.6	?	18.4µM*	-7.9%	1.8%	23.1µM*
COc1ccccc1N1CCN(C(=O)c2nc(-c3ccc(C)cc3)n3c2CCCCC3)CC1	.	.	?	.	.	-28.8%
CSCCC(NC(=O)c1ccco1)C(=O)NCCc1ccc(Cl)cc1 (configuration not stated)	-12.3	-3.8%	6.7%	-2.0%	0.0%	-5.7%
SMILES	IL-1B inflam inh	uPA surface inh	DT40 TDP1 no CPT	HT1080 IDH1KD tx	HT1080NT lethal	DT40 TDP1 CPT
Cc1ccc(-c2csc(N(CCO)CCCn3c(C(F)(F)F)nc4ccccc43)n2)cc1	-3.3	0.3%	?	-14.6%	-14.2%	20.6µM*
CC(C)=CCC/C(C)=C/CO	.	.	1.3%	.	.	3.1%
O=C(COc1ccc(Cl)cc1)Nc1cc(S(=O)(=O)N2CCCCC2)ccc1N1CCCCC1	14.2	21.6%	10.3µM*	16.1%	-5.1%	2.91µM*
COc1ccc2nc3ccccc3nc2c1NC(=O)c1ccc(Cl)cc1Cl	-8.0	-1.7%	?	-13.7%	11.9%	-15.7%
NC1=NC[C@H](Cc2ccccc2)N1CCCCC1CCCCC1	?	?	5.17µM*	-6.3%	-7.1%	5.17µM*
COc1ccc(S(=O)(=O)N2CCN(CC(=O)Nc3ccc(Cl)c(C(F)(F)F)c3)CC2)cc1	.	.	8.2µM*	.	.	9.2µM*
CNc1ccccc1C(=O)OC(C)C(=O)Nc1ccc(Cl)cn1 (configuration not stated)	-74.8*	-12.9%	?	4.4%	0.3%	?
O=C(CNC(=O)C1CCCCC1)NC1=NCCS1	13.2	10.8%	?	13.3%	6.0%	25.9µM*
COc1ccccc1NC(=O)/C(=C/c1cccc([N+](=O)[O-])c1)c1ccccc1	-2.5	-0.6%	9.2µM*	10.3%	-0.1%	13µM*
COc1ccccc1Cn1c(=S)[nH]c2cc(C(=O)N3CCCC(C)C3)ccc2c1=O (configuration not stated)	-26.3	.	?	?	-28.1%	?
Cc1cccc(N2CCN(C(=O)C3CCN(S(=O)(=O)c4cccs4)CC3)CC2)c1C	.	.	14.6µM*	.	.	20.6µM*
O=C(c1ccco1)N1CCC2(CC1)CCN(c1ccncc1)CC2	.	.	20.6µM*	.	.	?
CCc1cccc(C)c1NC(=O)CN1CCN(S(=O)(=O)c2ccc(C(C)(C)C)cc2)CC1	?	1.9%	23.1µM*	-16.8%	?	-41.7%
CCOC(=O)C1CCCN(C(=O)c2ccc3c(c2)sc2nc(-c4cccc(OC)c4)cn23)C1 (configuration not stated)	.	.	14.6µM*	.	.	18.4µM*
Cc1[nH]c2ccccc2c1CN1CCC(Cc2ccccc2)CC1	-85.1*	-5.3%	2.59µM*	23.1µM*	?	2.59µM*
CCN1CCN(C(=O)c2c(-c3c(Cl)cccc3Cl)noc2C)CC1	1.3	-2.2%	-4.8%	-7.8%	-3.2%	0.9%
COc1cc(C(=O)NCC2CCCN2S(=O)(=O)c2cccs2)cc(OC)c1OC (configuration not stated)	13.6	-4.8%	?	-10.4%	-15.0%	-3.0%
COc1ccc(C(=O)N/C(=C/c2cccs2)C(=O)N2CCN(C)CC2)cc1	-13.4	.	-20.8%	10.3%	2.0%	2.8%
COc1ccc(/C=C2\SC(=S)N(CC(=O)N3CCN(C)CC3)C2=O)cc1	-19.4	-6.7%	20.6µM*	-6.4%	-0.4%	?
COc1ccc(C(=O)NCc2nnc(SCC(=O)Nc3ccccc3)n2-c2ccccc2)cc1	.	.	-22.6%	.	.	?
CCNC(=O)C1(C)CCCN1Cc1ccccc1Cl (configuration not stated)	0.0	.	?	20.4%	27.2%	23.1µM*
CC1CCCCN1C(=O)C1CCCN(S(=O)(=O)c2cccc3nsnc23)C1 (configuration not stated)	60.7	3.2%	-19.1%	15.5%	12.6%	?
